LASV entry inh: inhibitors of Lassa virus binding or cell entry | Lassa virus pseudotype entry inhibition, cell reporter | Potency, µM (titrated, usually from 37.9 µM), for the others: at the top dose activity change, negative = inhibition, usual class: inhibitors | 300,000 tested, 1.2% active; calls by dose curve; tested in HEK293 cells; further: potency means the concentration at half of the fitted maximal effect; nearly all actives have a fitted effect of over 50% in size
FMDV antiviral: antivirals against foot and mouth disease virus; FMDV antiviral cell-based qHTS; Potency, µM (doses to about 57.9 µM), for the others: top-dose activity change, negative = inhibition, actives largely listed as inhibitors; 410,000 tested, 1.2% active; AID 1159524; calls by dose curve; tested in HEK293T cells; further: read-out not given here; potency means the concentration at half of the fitted maximal effect; nearly all actives have a fitted effect of over 45% in size
MARV entry inh: inhibitors of Marburg virus binding or cell entry; Marburg virus pseudotyped entry inhibition, cell reporter; Potency, µM (series often up to 37.8 µM), for the others: at the highest dose activity change, negative = inhibition, hits mostly inhibitors; 300,000 tested, 1.8% active; AID 540276; calls by dose curve; tested in HEK293 cells; further: potency means the concentration at half of the fitted maximal effect
FBPA Giardia inh: Giardia lamblia aldolase inhibition; A8B2U2; purified Giardia FBPA; Potency, µM (highest dose often 59.6 µM), for inactives: at the top dose activity, negative = inhibition, usual class: inhibitors; 290,000 tested, 0.71% active; AID 2451; further: potency means the concentration at half of the fitted maximal effect; nearly all actives have a fitted effect of over 55% in size
Target sequence (A8B2U2 whole entry, looked up): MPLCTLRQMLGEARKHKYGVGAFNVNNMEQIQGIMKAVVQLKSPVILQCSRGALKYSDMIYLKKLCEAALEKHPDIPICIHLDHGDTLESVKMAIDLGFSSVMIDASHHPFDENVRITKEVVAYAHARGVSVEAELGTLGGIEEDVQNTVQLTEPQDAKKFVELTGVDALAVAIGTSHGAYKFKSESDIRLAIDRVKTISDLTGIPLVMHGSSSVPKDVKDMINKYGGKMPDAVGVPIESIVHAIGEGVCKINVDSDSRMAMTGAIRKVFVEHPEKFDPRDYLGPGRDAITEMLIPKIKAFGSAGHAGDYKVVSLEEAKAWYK
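Giardia FBPA (40 nM reagent) was preincubated 10 min at RT with compound (up to 57.5 uM final), then substrate plus GAPDH/TPI/NAD/arsenate coupling system with diaphorase/resazurin was added; resorufin fluorescence (525/598 nm) was read after 20 min.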
HCMV antiviral: human cytomegalovirus inhibition; 410,000 tested, 4.5% active; HFF cells, HCMV-luciferase reporter, 72 h; stronger effect = lower value; activity change, negative = inhibition, % at 57.5 µM; AID 1259415; in the data active means activity change below about -60%; inconclusive means no clear call, values can overlap the other calls; inactive means above about -39%
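After 16 h attachment at 37C, HFF cells received test compound and HCMV-luciferase (1 PFU/cell); reporter luminescence read 72 h later, data normalized against buffer-only and known inhibitor Salinomycin.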
HCV inhibitor: inhibitors of hepatitis C virus infection; Potency, µM (highest dose often 41.8 µM), for inactives: at the highest dose activity change, negative = inhibition, usual class: inhibitors; Huh7.5.1 HCVcc-Cre infection, luciferase reporter, 44 h; 340,000 tested, 3.4% active; AID 651820; further: potency means the concentration at half of the fitted maximal effect
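Antiviral activity was scored by luciferase reporter output from cells infected with HCVcc-Cre (~0.5 moi) in presence of compound, 44 h infection period, cells seeded 1,000/well 4 h prior.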
An asterisk follows results filed as active; ? = inconclusive; . = no result shown; ! = repeats disagree; [ ] = dose if it differs, or a comment. An excerpt weighted towards active compounds, which were near 8.3% of everything screened. Unless noted, the call rests on the fitted dose curve; in most records, active means well fitted curve in the direction sought with a large enough effect; inconclusive means small, poorly fitted or top-dose-only effect, or another doubt; inactive means no such curve, though single readings can be large; an effect the other way counts as inactive or inconclusive. On the % scale 0 is the no-effect control and ±100 the full control effect.

SMILES | LASV entry inh | FMDV antiviral | MARV entry inh | FBPA Giardia inh | HCMV antiviral | HCV inhibitor
O=C(Oc1cccc(Nc2ncnc3ccccc23)c1)c1ccccc1Cl | -13% | 18µM* | ? | -6% | -13 | ?
CCC1CCCCN1CCCNC(=O)CSc1nc2nc(C)c(Cc3ccc(C)cc3)c(C)n2n1 (centres undefined) | ? | -9% | 11µM* | 6% | -33 | ?
CSCC[C@H](NC(=O)[C@H](CO)NC(=O)[C@H](Cc1ccc(O)cc1)NC(=O)[C@@H](N)CO)C(=O)N[C@@H](CCC(=O)O)C(=O)N[C@@H](Cc1cnc[nH]1)C(=O)N[C@@H](Cc1ccccc1)C(=O)N[C@@H](CCCNC(=N)N)C(=O)N[C@@H](Cc1c[nH]c2ccccc12)C(=O)NCC(=O)N[C@@H](CCCCN)C(=O)N1CCC[C@H]1C(=O)N[C@H](C(=O)NCC(=O)N[C@@H](CCCCN)C(=O)N[C@@H](CCCCN)C(=O)N[C@@H](CCCNC(=N)N)C(=O)N[C@@H](CCCNC(=N)N)C(=O)N1CCC[C@H]1C(=O)N[C@H](C(=O)N[C@@H](CCCCN)C(=O)N[C@H](C(=O)N[C@@H](Cc1ccc(O)cc1)C(=O)N1CCC[C@H]1C(=O)O)C(C)C)C(C)C)C(C)C | . | . | . | 7% | . | .
C=CCN1C(=O)/C(=C/c2ccc(OC(C)=O)c(OCC)c2[N+](=O)[O-])SC1=S | ? | ? | ? | ? | -99* | ?
CC(=O)Nc1cccc(NC(=O)c2cc3c(=O)n4cccc(C)c4nc3n2C)c1 | 18%[46.1 µM] | 9% | . | . | ? | .
CC(=O)N1CCCC(N2CCN(c3cccc(C(F)(F)F)c3)CC2)C1 (centres undefined) | . | -16% | . | 4% | 143 | 12%
CCOc1ccc(CCNC(=O)Cn2c(-c3nonc3N)nc3ccccc32)cc1OCC | -7% | ? | -11% | 5% | -32 | 14µM*
O=c1oc2ccccc2c(O)c1[C@H]1c2ccc(O)cc2Oc2c1c(=O)oc1ccccc21 | . | ? | . | 13% | -93* | -8%
COc1ccc(CCNC(=O)c2cccc(S(=O)(=O)N3CCCCCC3)c2)cc1 | . | -28% | 3% | . | ? | -19%
CC(=O)[C@]12C[C@]3(C)CCCN(C(=O)N[C@@H]1c1ccccc1)C32 (some centres undefined) | ? | . | 10%[14.2 µM] | . | . | .
Cc1ccc(S(=O)(=O)N(Cc2ccccc2)c2ccccc2C(=O)NCc2ccco2)cc1 | ? | . | ? | -5% | -19 | ?
CC(C)CCN(Cc1ccco1)C(=O)c1cc2c(Cl)nc3ccccc3c2s1 | -8%[46.1 µM] | -13% | -21%[46.1 µM] | . | -14 | .
Cc1c(Cl)cccc1NC(=S)NNc1ncc(C(F)(F)F)cc1Cl | ? | -18% | 21µM* | 12% | -102* | ?
COc1ccccc1NS(=O)(=O)c1cccc(C(=O)N/N=C/c2ccc3c(c2)OCCO3)c1 | 10% | 11% | 0% | 3% | -63* | 3%
O=C(N[C@@H](Cc1ccccc1)C(O)c1nc2ccccc2[nH]1)c1ccccn1 (some centres undefined) | . | . | . | . | 2 | .
O=C(CCCN1C(=O)/C(=C/c2ccccc2Cl)SC1=S)NNC(=O)c1ccc(Cl)cc1Cl | . | 8.9µM* | . | 8% | -64* | -3%
O=C(NC(=S)Nc1cccc2[nH]ncc12)c1ccccc1 | 4%[46.1 µM] | 15% | ? | -12% | -62* | 0%
CCc1ccc(C2/C=C\CNC(c3ccccc3)C(=O)N2Cc2ccc(C)cc2)cc1 (centres undefined) | . | . | . | -1% | . | .
CCc1ccc(NCc2cc3ccc(OC)cc3n(CC(=O)Nc3cccc(Cl)c3C)c2=O)cc1 | 2%[46.1 µM] | -8% | . | . | 9 | .
COc1ccc2ccccc2c1/C=N/NC(=O)c1ccc([N+](=O)[O-])cc1 | -21% | 21% | 8% | 4% | -31 | -29%
COC(=O)[C@@H]1C[C@@]2(O)[C@@H](O)[C@@H](O)[C@@H](O)C[C@H]2N1CC1CC1 | . | . | . | -3% | . | .
COc1cccc([C@@H]2Oc3ccc(Br)cc3C[C@H]2OC(=O)Nc2ccc(OC(F)F)cc2)c1 | . | . | . | 12% | . | .
Cc1cc(=O)oc(C)c1C(=O)Nc1ccc2nsnc2c1 | 6% | 25µM* | 24% | -2% | 32 | 5%
Cc1cc(Nc2ccc(F)cc2)n2c(nc3ccccc32)c1C#N | 1%[46.1 µM] | ? | 1%[46.1 µM] | . | -25 | .
Oc1cccc(C2c3[nH]c4ccccc4c3CCN2Cc2ccoc2)c1 (centres undefined) | . | -25% | . | -7% | 31 | 18%
SMILES | LASV entry inh | FMDV antiviral | MARV entry inh | FBPA Giardia inh | HCMV antiviral | HCV inhibitor
COc1ccccc1CCn1cnc(-c2ccc(Cl)cc2)c1CC(C)C | . | . | . | . | -25 | .
Cc1ccc2nc(/C(C#N)=C\c3ccc(N4CCOCC4)o3)[nH]c2c1 | -29% | 0% | ? | -1% | 137 | ?
CCOc1cc(C(=O)Nc2ccc(-c3nc4ccccc4s3)cc2Cl)cc(OCC)c1OCC | 25%[46.1 µM] | 13% | . | . | 48 | .
Cc1cc(C)c(C(=O)NCc2nc(-c3cccc(NC(=O)C4CCCN(C)C4)c3)oc2C)[nH]1 (centres undefined) | . | -6% | . | . | . | .
O=C(CNC(=O)c1ccc(F)cc1)N/N=C/c1cc(Br)ccc1OC(=O)/C=C/c1ccco1 | . | -7% | . | 4% | -77* | 10µM*
COc1ccc(-c2csc(C(O)c3cccc(OC)c3)n2)cc1 (centres undefined) | . | -13% | . | . | -68* | .
Cc1ccc(C2C(=O)c3ccccc3C2=O)cc1 | 22% | 13% | 17% | -22% | 70 | 10%
Cc1nn2c(NCCOCCO)c3c(nc2c1-c1ccccc1)CCCC3 | 4% | -28% | ? | 0% | . | 11µM*
Cn1c(SCC(=O)Nc2ccccc2)nc2ccccc2c1=O | ? | -27% | 4µM* | 2% | ? | ?
COc1ccc(S(=O)(=O)c2c(C)c(NS(=O)(=O)c3ccccc3)cc(C)c2O)cc1 | 12% | 2% | -5%[46.1 µM] | 22% | -63*! | 4%
CCc1cccc2c(C(=O)COC(=O)c3ccc([N+](=O)[O-])s3)c[nH]c12 | -12% | -22% | 3% | -9% | 61 | 28µM*
CO[C@@H]1c2cc(F)ccc2/C(=C\CCOC(=O)C/C=C/c2ccccc2)[C@H]1C | . | . | . | -1% | . | .
CC(C)CCn1c(COc2ccccc2)n[nH]c1=S | 6%[46.1 µM] | 1% | 1%[46.1 µM] | 3% | -62* | 29%
COC(=O)c1cc2c(ccn2-c2ccc(F)cc2)n1CC(C)C | 0% | -19% | 0% | . | -6 | 11µM*
COc1ccc(C(=O)Nc2ccccc2C(=O)N/N=C/c2ccccn2)cc1OC | 10µM* | ? | ? | ? | -109* | ?
Cc1onc(-c2ccccc2)c1C(=O)Nc1sc2c(c1C(N)=O)CCC2 | 0% | -7% | ? | -21% | ? | -17%
Cc1cc(C(=O)N/N=C/c2cc(Br)cc(Br)c2OC(=O)c2cccc(F)c2)n[nH]1 | 12µM* | -23% | 18µM* | -2% | -96* | ?
S=C(Nc1ccc(Cl)cc1Cl)NC1CCN(Cc2ccccc2)CC1 | ? | -39% | ? | 6% | ? | ?
